Usually inhibition stands for the drop in the measured response relative to a control, in per cent.

This passage reports inhibition results from ChEMBL document CHEMBL1961873, “Compounds: GSK PKIS; Assays: Nanosyn kinase panel” (2012).

The target in test [1] is Protein kinase C gamma type (Homo sapiens) (UniProt P05129). As to conditions: at 1 µM.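 Also: each value is an averaged percent inhibition of the enzyme.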
Test [2] concerns the target T1, Protein kinase C iota type (Homo sapiens) (UniProt P41743).
T1 sequence (whole entry): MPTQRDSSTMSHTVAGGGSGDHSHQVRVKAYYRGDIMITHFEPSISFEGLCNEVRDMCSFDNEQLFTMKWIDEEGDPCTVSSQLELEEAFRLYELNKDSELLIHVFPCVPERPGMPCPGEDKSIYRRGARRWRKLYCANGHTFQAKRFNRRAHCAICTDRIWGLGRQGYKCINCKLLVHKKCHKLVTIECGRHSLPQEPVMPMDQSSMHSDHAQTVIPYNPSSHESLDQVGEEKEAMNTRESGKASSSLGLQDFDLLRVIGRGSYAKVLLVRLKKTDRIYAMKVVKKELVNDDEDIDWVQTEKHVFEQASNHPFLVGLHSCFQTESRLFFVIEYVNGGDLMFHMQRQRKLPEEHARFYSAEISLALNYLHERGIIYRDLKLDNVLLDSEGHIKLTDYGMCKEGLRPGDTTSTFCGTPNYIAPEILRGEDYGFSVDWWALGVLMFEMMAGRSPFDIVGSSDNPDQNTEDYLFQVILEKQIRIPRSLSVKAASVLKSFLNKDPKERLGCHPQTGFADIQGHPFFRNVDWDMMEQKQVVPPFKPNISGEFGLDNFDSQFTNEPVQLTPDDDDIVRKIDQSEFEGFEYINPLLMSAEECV
To be noted: at 0.1 µM.

Test [3] has as its target T1, Protein kinase C iota type (Homo sapiens). As to conditions: at 1 µM.
The target of test [4] is Protein kinase C theta type (Homo sapiens) (UniProt Q04759). As to conditions: at 0.1 µM.
Sequence of Protein kinase C theta type (Homo sapiens) (Q04759 whole entry, looked up): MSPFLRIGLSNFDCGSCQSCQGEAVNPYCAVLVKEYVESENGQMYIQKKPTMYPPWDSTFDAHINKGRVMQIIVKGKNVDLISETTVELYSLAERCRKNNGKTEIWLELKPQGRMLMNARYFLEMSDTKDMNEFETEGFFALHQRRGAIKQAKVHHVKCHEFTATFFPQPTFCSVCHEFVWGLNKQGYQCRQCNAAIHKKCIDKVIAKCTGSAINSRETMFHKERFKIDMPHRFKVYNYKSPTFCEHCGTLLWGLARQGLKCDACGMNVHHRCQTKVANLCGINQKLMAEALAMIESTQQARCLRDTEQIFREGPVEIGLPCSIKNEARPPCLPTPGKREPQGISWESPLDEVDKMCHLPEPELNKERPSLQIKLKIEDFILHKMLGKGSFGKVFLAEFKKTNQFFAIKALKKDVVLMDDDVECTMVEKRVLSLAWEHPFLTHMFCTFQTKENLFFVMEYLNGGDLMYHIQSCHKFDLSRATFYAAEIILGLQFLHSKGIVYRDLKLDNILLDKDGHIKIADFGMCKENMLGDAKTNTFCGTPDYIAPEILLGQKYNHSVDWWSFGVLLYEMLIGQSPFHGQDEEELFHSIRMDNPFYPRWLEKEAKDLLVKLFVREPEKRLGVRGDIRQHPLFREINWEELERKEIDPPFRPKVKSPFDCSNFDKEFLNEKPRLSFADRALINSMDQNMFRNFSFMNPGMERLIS
Test [5] shares this target. As to conditions: at 1 µM.
For test [6], the target named is Protein kinase C beta type (Homo sapiens) (UniProt P05771). As to conditions: at 0.1 µM.
Sequence of Protein kinase C beta type (Homo sapiens) (P05771 2-671 limits assumed): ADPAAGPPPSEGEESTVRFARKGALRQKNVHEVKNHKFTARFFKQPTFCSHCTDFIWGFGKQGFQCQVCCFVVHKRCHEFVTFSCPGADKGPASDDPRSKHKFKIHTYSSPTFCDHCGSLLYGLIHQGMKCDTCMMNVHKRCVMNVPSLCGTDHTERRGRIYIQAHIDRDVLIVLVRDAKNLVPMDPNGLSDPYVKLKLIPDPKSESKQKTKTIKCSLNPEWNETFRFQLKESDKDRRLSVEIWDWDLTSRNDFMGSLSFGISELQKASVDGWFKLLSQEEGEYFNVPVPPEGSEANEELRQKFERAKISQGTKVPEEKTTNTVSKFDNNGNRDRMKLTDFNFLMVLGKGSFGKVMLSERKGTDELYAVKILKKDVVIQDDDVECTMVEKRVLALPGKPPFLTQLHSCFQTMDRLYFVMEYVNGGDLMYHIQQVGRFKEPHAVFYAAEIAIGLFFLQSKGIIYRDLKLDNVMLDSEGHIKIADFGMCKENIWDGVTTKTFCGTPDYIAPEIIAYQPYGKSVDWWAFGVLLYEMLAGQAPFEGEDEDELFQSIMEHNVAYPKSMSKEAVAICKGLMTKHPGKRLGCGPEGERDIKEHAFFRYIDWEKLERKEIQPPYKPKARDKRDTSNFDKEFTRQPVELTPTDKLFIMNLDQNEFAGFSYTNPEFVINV
Test [7] shares this target. To be noted: at 1 µM.
The target of test [8] is T2, Serine/threonine-protein kinase D1 (Homo sapiens) (UniProt Q15139).
T2 sequence (whole entry): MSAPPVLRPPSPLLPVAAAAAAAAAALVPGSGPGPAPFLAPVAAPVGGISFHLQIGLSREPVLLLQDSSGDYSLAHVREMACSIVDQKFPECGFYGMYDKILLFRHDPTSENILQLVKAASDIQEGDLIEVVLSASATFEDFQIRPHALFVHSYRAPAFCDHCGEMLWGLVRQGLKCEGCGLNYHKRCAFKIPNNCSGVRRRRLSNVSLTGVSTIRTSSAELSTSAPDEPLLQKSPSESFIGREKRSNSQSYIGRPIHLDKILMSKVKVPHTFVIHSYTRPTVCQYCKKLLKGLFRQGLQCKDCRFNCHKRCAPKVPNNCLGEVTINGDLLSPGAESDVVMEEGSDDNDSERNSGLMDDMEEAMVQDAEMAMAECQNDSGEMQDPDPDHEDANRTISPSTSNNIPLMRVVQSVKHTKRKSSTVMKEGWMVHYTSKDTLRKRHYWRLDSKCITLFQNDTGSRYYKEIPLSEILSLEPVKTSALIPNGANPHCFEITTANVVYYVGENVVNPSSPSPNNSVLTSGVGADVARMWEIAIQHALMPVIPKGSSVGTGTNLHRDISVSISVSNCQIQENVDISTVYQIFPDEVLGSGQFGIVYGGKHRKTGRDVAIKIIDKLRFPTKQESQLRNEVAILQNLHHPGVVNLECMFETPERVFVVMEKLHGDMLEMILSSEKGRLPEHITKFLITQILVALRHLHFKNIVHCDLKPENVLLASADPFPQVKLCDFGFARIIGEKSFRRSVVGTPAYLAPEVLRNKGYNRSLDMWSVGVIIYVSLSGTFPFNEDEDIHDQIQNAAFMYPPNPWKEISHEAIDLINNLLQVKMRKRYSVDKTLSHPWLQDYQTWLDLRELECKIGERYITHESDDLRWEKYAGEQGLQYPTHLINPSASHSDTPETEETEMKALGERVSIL
As to conditions: at 0.1 µM.

The target of test [9] is T2, Serine/threonine-protein kinase D1 (Homo sapiens). As to conditions: at 1 µM.
Test [10] concerns the target T3, Serine/threonine-protein kinase D2 (Homo sapiens) (UniProt Q9BZL6).
T3 sequence (whole entry): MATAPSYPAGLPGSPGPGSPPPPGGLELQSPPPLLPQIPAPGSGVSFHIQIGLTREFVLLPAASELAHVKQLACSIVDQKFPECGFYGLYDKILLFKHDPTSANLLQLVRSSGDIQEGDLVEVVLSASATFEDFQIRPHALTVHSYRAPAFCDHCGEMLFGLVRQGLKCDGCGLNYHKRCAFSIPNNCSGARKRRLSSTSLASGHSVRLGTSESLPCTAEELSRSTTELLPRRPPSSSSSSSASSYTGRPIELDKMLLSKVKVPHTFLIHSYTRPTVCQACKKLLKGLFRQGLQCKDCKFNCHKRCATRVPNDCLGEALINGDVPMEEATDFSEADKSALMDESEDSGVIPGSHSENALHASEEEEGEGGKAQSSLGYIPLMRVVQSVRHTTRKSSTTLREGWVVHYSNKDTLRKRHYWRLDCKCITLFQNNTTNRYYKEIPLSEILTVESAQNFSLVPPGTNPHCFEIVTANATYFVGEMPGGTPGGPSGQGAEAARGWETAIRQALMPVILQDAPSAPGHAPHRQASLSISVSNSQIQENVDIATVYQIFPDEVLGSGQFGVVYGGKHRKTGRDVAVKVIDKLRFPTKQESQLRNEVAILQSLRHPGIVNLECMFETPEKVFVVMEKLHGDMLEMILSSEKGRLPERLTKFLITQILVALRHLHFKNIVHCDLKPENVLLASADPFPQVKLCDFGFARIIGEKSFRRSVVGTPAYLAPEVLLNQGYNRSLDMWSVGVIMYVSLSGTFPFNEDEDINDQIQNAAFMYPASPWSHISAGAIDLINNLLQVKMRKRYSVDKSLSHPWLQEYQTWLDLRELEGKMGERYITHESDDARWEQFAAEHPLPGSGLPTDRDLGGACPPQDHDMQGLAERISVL
As to conditions: at 0.1 µM.

Test [11] concerns the target T3, Serine/threonine-protein kinase D2 (Homo sapiens). To be noted: at 1 µM.
Test [12] concerns the target T4, Serine/threonine-protein kinase D3 (Homo sapiens) (UniProt O94806).
T4 sequence (whole entry): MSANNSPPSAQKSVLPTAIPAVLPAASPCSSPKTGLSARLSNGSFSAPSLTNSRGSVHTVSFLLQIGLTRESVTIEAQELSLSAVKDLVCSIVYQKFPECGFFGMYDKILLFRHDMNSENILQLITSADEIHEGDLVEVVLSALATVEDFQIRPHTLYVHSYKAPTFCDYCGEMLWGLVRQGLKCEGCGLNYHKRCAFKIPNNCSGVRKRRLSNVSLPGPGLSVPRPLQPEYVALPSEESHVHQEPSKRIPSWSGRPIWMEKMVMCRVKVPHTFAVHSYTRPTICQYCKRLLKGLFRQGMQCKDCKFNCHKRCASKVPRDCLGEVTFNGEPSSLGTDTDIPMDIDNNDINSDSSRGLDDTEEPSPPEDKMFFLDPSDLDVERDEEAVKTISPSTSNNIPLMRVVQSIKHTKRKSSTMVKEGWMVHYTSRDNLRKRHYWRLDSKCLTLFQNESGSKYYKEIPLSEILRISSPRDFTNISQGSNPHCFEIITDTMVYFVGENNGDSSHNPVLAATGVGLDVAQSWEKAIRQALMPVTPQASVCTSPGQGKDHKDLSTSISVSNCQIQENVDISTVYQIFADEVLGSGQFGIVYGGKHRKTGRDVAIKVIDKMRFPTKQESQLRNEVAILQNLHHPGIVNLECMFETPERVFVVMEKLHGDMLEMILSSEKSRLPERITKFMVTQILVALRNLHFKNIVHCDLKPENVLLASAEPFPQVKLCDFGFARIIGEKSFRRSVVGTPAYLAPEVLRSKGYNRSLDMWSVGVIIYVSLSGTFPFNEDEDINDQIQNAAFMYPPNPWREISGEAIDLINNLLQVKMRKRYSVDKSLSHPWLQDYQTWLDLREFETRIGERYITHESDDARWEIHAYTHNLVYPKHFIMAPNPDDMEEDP
To be noted: at 0.1 µM.

The target in test [13] is T4, Serine/threonine-protein kinase D3 (Homo sapiens). As to conditions: at 1 µM.
The target in test [14] is T5, cGMP-dependent protein kinase 1 (Homo sapiens) (UniProt Q13976).
T5 sequence (whole entry): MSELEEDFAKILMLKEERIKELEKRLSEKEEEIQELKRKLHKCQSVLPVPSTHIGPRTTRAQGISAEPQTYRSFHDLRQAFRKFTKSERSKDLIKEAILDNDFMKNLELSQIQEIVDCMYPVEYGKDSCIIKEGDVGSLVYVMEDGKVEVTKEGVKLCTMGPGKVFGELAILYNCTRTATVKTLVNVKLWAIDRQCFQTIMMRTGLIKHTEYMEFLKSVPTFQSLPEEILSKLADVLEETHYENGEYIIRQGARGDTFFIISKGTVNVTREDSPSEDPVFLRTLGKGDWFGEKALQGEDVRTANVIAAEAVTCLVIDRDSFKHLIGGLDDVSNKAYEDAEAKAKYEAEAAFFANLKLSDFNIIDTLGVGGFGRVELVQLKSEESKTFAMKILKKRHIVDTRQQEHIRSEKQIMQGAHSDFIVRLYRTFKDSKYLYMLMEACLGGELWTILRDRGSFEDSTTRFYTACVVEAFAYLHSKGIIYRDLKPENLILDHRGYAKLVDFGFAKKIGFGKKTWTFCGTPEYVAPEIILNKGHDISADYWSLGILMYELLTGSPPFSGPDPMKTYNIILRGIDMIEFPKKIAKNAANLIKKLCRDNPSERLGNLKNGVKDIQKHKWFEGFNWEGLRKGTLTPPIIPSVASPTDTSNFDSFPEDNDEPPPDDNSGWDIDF
As to conditions: at 0.1 µM.

In test [15] the target is T5, cGMP-dependent protein kinase 1 (Homo sapiens). As to conditions: at 1 µM.
For test [16], the target named is T6, cGMP-dependent protein kinase 2 (Homo sapiens) (UniProt Q13237).
T6 sequence (whole entry): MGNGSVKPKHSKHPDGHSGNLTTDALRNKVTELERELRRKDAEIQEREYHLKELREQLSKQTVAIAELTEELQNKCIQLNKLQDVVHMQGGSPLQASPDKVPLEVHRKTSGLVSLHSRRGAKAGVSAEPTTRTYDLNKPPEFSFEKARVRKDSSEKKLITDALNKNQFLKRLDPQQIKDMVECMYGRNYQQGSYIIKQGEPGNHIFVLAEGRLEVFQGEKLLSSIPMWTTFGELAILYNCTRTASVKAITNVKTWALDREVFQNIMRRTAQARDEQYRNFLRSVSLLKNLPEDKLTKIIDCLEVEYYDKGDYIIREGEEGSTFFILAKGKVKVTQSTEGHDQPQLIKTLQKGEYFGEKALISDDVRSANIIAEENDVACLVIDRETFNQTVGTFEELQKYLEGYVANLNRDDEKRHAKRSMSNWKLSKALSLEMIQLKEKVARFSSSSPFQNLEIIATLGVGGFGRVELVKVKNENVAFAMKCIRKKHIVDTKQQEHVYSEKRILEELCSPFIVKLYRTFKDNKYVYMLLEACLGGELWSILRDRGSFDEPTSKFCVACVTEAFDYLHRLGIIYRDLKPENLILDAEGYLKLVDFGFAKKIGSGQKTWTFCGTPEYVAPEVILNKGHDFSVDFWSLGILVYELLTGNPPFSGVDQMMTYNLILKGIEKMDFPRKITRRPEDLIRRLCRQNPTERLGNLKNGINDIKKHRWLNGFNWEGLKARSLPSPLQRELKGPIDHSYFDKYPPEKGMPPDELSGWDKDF
As to conditions: at 0.1 µM.

Test [17] deals with T6, cGMP-dependent protein kinase 2 (Homo sapiens). As to conditions: at 1 µM.
Test [18] addresses T7, cAMP-dependent protein kinase catalytic subunit PRKX (Homo sapiens) (UniProt P51817).
T7 sequence (whole entry): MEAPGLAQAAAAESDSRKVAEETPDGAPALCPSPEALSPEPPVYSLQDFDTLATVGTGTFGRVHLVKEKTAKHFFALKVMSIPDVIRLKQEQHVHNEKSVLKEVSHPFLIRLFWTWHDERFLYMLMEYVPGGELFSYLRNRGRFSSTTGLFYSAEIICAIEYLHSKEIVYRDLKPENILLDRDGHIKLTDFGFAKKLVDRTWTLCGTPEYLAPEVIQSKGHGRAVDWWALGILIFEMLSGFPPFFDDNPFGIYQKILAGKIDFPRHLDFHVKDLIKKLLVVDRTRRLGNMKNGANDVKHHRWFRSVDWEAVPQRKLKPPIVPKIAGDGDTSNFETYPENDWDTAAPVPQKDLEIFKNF
As to conditions: at 0.1 µM.

Test [19] concerns the target T7, cAMP-dependent protein kinase catalytic subunit PRKX (Homo sapiens). As to conditions: at 1 µM.
For test [20], the target named is Rho-associated protein kinase 1 (Homo sapiens) (UniProt Q13464). As to conditions: at 0.1 µM.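 Also: values are mean percent inhibition of ROCK1.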
Sequence of Rho-associated protein kinase 1 (Homo sapiens) (Q13464 2-1354 limits assumed): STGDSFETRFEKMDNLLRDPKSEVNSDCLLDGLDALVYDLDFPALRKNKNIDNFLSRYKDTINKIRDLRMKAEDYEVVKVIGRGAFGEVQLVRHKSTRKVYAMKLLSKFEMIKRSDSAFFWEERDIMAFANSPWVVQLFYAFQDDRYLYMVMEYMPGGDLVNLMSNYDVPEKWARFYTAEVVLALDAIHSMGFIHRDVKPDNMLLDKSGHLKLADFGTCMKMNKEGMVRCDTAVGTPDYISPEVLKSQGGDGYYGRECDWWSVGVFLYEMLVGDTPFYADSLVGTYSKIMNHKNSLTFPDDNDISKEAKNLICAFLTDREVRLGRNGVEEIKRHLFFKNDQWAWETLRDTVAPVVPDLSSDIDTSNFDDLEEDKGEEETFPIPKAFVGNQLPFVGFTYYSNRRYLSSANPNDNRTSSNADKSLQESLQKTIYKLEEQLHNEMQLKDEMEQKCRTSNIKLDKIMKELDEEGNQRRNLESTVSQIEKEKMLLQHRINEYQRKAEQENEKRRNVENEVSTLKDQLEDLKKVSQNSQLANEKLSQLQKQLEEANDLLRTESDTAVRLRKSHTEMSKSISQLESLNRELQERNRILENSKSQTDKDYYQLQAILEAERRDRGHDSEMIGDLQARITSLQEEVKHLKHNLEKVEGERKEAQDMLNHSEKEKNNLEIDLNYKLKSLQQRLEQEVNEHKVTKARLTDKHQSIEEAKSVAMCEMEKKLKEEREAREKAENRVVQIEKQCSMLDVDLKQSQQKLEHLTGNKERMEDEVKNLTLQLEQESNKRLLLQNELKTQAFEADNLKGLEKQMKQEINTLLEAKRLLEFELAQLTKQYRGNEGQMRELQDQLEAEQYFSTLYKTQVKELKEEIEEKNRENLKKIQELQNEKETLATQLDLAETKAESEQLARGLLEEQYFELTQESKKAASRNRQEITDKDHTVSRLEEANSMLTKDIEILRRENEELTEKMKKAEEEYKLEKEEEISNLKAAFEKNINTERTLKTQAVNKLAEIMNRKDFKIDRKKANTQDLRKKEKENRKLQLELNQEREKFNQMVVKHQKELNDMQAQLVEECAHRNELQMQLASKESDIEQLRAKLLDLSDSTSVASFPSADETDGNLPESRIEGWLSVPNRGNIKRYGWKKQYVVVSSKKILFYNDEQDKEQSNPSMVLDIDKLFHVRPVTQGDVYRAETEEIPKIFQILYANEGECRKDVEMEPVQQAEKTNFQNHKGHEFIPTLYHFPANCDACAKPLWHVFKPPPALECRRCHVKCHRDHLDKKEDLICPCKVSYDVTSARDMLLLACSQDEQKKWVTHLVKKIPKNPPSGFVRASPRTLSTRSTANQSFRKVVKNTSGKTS

On to `NS(=O)(=O)c1ccc(N/N=C2\C(=O)Nc3ccc(C(=O)NCCCn4ccnc4)cc32)cc1`, for which the inhibition was 7.85% in [1]; 2% in [2]; 1.81% in test [3]; 2.3% in test [4]; 6.44% in [5]; 2.11% in test [6]. The inhibition in [7] was 4.2%; in test [8] it was 5.9%; in test [9] it was 22.9%; in test [10], 7.13%; in [11] it was 22.3%; in test [12], 5.36%. Moreover, the inhibition in test [13] was 17.6%; in [14], 4.15%; in test [15], 18.9%; in test [16], 4.37%; in test [17], 28.2%; in test [18] it was 3.32%. For the same compound, the inhibition in test [19] was found to be 7.39%; in test [20], 2.63%.

`COc1cc(Nc2ncc3c(C)nc(-c4cccc(Oc5ccccc5)c4)n3n2)cc(OC)c1OC`: the inhibition in test [1] is 2.12%; in test [2], 0.93%; in test [3], 1.81%; in test [4], 0.31%; in test [5], -0.72%; in test [6], 0.53%. The inhibition came out at 0.55% in test [7]; 1.42% in test [8]; 2.93% in [9]; 1.26% in test [10]; 3% in test [11]; 1.74% in test [12]. For the same compound, the inhibition in test [13] was found to be 3.77%; in test [14], 1.98%; in [15] it was 2.3%; in test [16] it was 1.18%; in test [17], 2.71%; in test [18], 1.26%. The results for the inhibition in test [19] and in test [20] were -0.03% and 1.05%, respectively.
